Among the test systems are T-47D breast; BT-549 breast; MDA-MB-435 melanoma; SW-620 colon; MCF7 breast; HCT-116 colon; HCC-2998 colon; KM12 colon.
Test in all cases: NCI-60 one-dose screen, 48 h (100 = growth as untreated, 0 = no growth, -100 = all killed)
Holding throughout (conditions): 10 µM unless noted

About 83,000 compounds went through this panel and 20% of them were active in at least one assay; those are over-represented in the sample as a whole.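 48-hour exposure, single concentration, 96-well plates; percent growth endpoint where 0 means no net growth. Active: below 10.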 Values without a mark were called inactive. Activity calls are given as the source filed them.

On to `COc1ccc(C(=O)Nc2ncc(Cc3ccc(Cl)cc3)s2)cc1`, for which the growth was 25.9% in the assay with T-47D breast; 17.8% with BT-549 breast; 2.35% (active) in the assay on MDA-MB-435 melanoma; 25.7% in the assay on SW-620 colon; 8.72% (active) in the assay on MCF7 breast; 3.61% (active) in the assay on HCT-116 colon. In addition, the growth is 6.76% (active) in the assay on HCC-2998 colon and 5.8% (active) in the assay with KM12 colon.
Take `Nc1c(C(=O)Nc2cccc3ncccc23)sc2nc3c(cc12)CN(Cc1ccccc1)CC3`: the growth in the assay on T-47D breast was 41.3%; with BT-549 breast, 71.5%; in the assay on MDA-MB-435 melanoma, 22.1%; in the assay on SW-620 colon, 83.7%; in the assay with MCF7 breast, 53.1%; in the assay with HCT-116 colon, 74.2%. Moreover, the growth with HCC-2998 colon is 93.5%; in the assay on KM12 colon, 86.7%.
With `COC(=O)/C=C1/SC(=Nc2ccc(F)cc2)N(CCc2c[nH]c3ccc(O)cc23)C1=O`, the growth is 23.7% in the assay on T-47D breast; 8.93% (active) in the assay with BT-549 breast; 25.4% in the assay on MDA-MB-435 melanoma; 53.7% in the assay with SW-620 colon; 17% with MCF7 breast; 23.1% with HCT-116 colon. Moreover, the growth in the assay on HCC-2998 colon is 45.9%; in the assay on KM12 colon it was 38.3%.
Take `COc1cc(C=Nc2oc(-c3ccccc3)c(-c3ccccc3)c2C#N)cc(CN2CCCC2)c1O`: the growth in the assay with T-47D breast was 85.7%; with BT-549 breast, 109%; with MDA-MB-435 melanoma it was 104%; in the assay on SW-620 colon it was 95.9%; in the assay on MCF7 breast it was 96.4%; in the assay on HCT-116 colon, 95.4%. Moreover, the growth in the assay with HCC-2998 colon is 111%; in the assay on KM12 colon, 102%.
Regarding `CCOC(=O)c1c(NC(=O)c2ccccc2)sc2c3c(ccc12)OCN(C)C3`, the growth with T-47D breast was -10.1% (active); in the assay on BT-549 breast it was 62.2%; in the assay on MDA-MB-435 melanoma, -88.5% (active); in the assay with SW-620 colon, -42.3% (active); in the assay with MCF7 breast it was -50.6% (active); in the assay on HCT-116 colon, -20.9% (active). The results for the growth with HCC-2998 colon and with KM12 colon were -85% (active) and 8.58% (active), respectively.
Take `Fc1cc2[nH]ncc2c2c3c(c(-c4cn[nH]c4C(F)(F)F)nc12)CCCC3`: the growth is -16.2% (active) in the assay with T-47D breast; -64.2% (active) with BT-549 breast; 26.2% in the assay with MDA-MB-435 melanoma; 4.23% (active) with SW-620 colon; 2.27% (active) in the assay on MCF7 breast; 1.05% (active) in the assay on HCT-116 colon. Further, the growth is -14.2% (active) in the assay with HCC-2998 colon and 9.4% (active) with KM12 colon.
Turning to `c1ccc2cc(Cn3cc(CSc4nc5ccccc5s4)nn3)ccc2c1`, the growth with T-47D breast is 80.8%; in the assay with BT-549 breast, 96.3%; in the assay with MDA-MB-435 melanoma, 105%; with SW-620 colon, 94.5%; in the assay on MCF7 breast, 91.7%; with HCT-116 colon it was 96.3%. The growth with HCC-2998 colon was 102%; in the assay with KM12 colon it was 100%.
As for `CCNC(=O)N1CCc2c(Br)c3c(c(OC)c2C1Cc1ccc(OC)cc1)OCO3` (stereo not given), the growth was 20.6% in the assay with T-47D breast; 30% in the assay with BT-549 breast; -9.57% (active) in the assay with MDA-MB-435 melanoma; 19% in the assay on SW-620 colon; 12.2% in the assay with MCF7 breast; 20.9% in the assay on HCT-116 colon. The growth in the assay on HCC-2998 colon is 71.3%; with KM12 colon it was 22%.
On to `CC12OC(CC(O)C1O)n1c3ccccc3c3c4c(c5c6ccccc6n2c5c31)C(=O)N(CCN1CCCC1)C4=O` (stereo not given), for which the growth is 21.9% with T-47D breast; 52.9% in the assay on BT-549 breast; 30.4% in the assay with MDA-MB-435 melanoma; 13.9% in the assay with SW-620 colon; 2.15% (active) with MCF7 breast; 13.4% in the assay with HCT-116 colon. Moreover, the growth was 13.3% in the assay with HCC-2998 colon and 27.9% with KM12 colon.
Regarding `COc1ccc2c(c1)C(C)Cc1c(ncnc1-n1cnc3cc(C)ccc31)N2C` (stereo not given), the growth in the assay with T-47D breast is 44.6%; in the assay on BT-549 breast it was -3.64% (active); with MDA-MB-435 melanoma, -17.5% (active); in the assay with SW-620 colon, 25%; in the assay with MCF7 breast, 16.1%; in the assay on HCT-116 colon it was 6.84% (active). For the same compound, the results for the growth in the assay on HCC-2998 colon and with KM12 colon were 10.7% and 12.2%, respectively.
With `Cc1c2ncccc2nc2[nH]c3ccc(OCCN(C)C)cc3c12`, the growth with T-47D breast was 32.3%; in the assay on BT-549 breast, 63.2%; in the assay with MDA-MB-435 melanoma, 36.8%; in the assay on SW-620 colon, 17.3%; in the assay with MCF7 breast, 3.49% (active); in the assay with HCT-116 colon it was 12.6%. In addition, the growth with HCC-2998 colon was 53.3%; with KM12 colon, 20.9%.
Regarding `COc1ccc(-c2cc(-c3cn(-c4cccc(Cl)c4)nc3-c3ccc(OC)cc3)on2)cc1`, the growth in the assay on T-47D breast was 95%; in the assay with BT-549 breast, 121%; with MDA-MB-435 melanoma, 110%; in the assay on SW-620 colon, 106%; in the assay on MCF7 breast, 86.6%; in the assay on HCT-116 colon it was 101%. For the same compound, the growth was 101% with HCC-2998 colon and 92.5% with KM12 colon.
Turning to `CC(C)(C)c1ccc(S(=O)(=O)Oc2ccc(-c3sc4cc(OS(=O)(=O)c5ccc(C(C)(C)C)cc5)ccc4c3C(=O)c3ccc(OCCN4CCCCC4)cc3)cc2)cc1`, the growth is 79.1% in the assay with T-47D breast; 97.7% with BT-549 breast; 100% in the assay on MDA-MB-435 melanoma; 101% in the assay with SW-620 colon; 96.8% in the assay on MCF7 breast; 91.6% in the assay with HCT-116 colon. The growth is 98.1% with HCC-2998 colon and 95.5% with KM12 colon.
Consider `Cc1ncc(C(=O)Nc2ccc(CN3CCN(C)CC3)c(C(F)(F)F)c2)cc1C#Cc1cnc(N)c2ccc(C#N)cc12`, for which the growth was 19% in the assay with T-47D breast; 43.5% with BT-549 breast; -28.4% (active) in the assay on MDA-MB-435 melanoma; 6.41% (active) in the assay with SW-620 colon; 11.5% in the assay on MCF7 breast; -19.9% (active) in the assay on HCT-116 colon. Besides, the growth in the assay on HCC-2998 colon is 34.1%; with KM12 colon, 3.87% (active).
Turning to `CSc1nc2ccc(C)cc2cc1/C=C1/C=C(c2ccccc2)NC1=O`, the growth in the assay on T-47D breast was -0.11% (active); in the assay on BT-549 breast, 76%; in the assay on MDA-MB-435 melanoma, 30.9%; in the assay on SW-620 colon, 34.9%; with MCF7 breast, 48.1%; in the assay with HCT-116 colon, 9.26% (active). The values for the growth in the assay with HCC-2998 colon and in the assay with KM12 colon were 83.4% and 70.4%, respectively.

These data come from PubChem BioAssay (NCI).
